From paper doi:10.1101/2024.03.05.583629

target: pT7_6His-AlfaTag-HOXD13 (human, UniProt P35453 263-343); test: PADIT-seq; settings: dsDNA, one strand shown
Sequence (P35453 263-343): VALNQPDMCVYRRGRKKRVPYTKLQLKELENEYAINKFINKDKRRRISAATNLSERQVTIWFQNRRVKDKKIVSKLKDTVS

Q: For “CTCGAGGATATCAAGATCTGGCCTCGGCCGCCCAGAAGGAACCTCTAGCTAGCCGACTCACTATAGGGATAATCGCCCTGAGCAAAGACC”, which binding signal is on record?
A: -1.09 ± 0.133 log2FC

Q: How did the binding signal turn out when “CTCGAGGATATCAAGATCTGGCCTCGGCAACATAAAAGGAACCTCTAGCTAGCCGACTCACTATAGGGATAATCGCCCTGAGCAAAGACC” was run?
A: 1.52 ± 0.0783 log2FC

Q: For “CTCGAGGATATCAAGATCTGGCCTCGGCTTTTTAGCCGGAACCTCTAGCTAGCCGACTCACTATAGGGATAATCGCCCTGAGCAAAGACC”, which binding signal is on record?
A: -0.442 ± 0.12 log2FC

Q: How did the binding signal turn out when “CTCGAGGATATCAAGATCTGGCCTCGGCATTTTAGCCGGAACCTCTAGCTAGCCGACTCACTATAGGGATAATCGCCCTGAGCAAAGACC” was run?
A: -0.535 ± 0.111 log2FC

Q: Which binding signal does the source give for “CTCGAGGATATCAAGATCTGGCCTCGGCGAACTAAAAGGAACCTCTAGCTAGCCGACTCACTATAGGGATAATCGCCCTGAGCAAAGACC” here?
A: -0.56 ± 0.0894 log2FC

Q: How did the binding signal turn out when “CTCGAGGATATCAAGATCTGGCCTCGGCGTTTTAGGTGGAACCTCTAGCTAGCCGACTCACTATAGGGATAATCGCCCTGAGCAAAGACC” was run?
A: -0.0193 ± 0.12 log2FC

Q: With “CTCGAGGATATCAAGATCTGGCCTCGGCGGTATAAAAGGAACCTCTAGCTAGCCGACTCACTATAGGGATAATCGCCCTGAGCAAAGACC” as the sequence, how does the binding signal read?
A: 1.44 ± 0.072 log2FC

Q: For “CTCGAGGATATCAAGATCTGGCCTCGGCTAAATAAAAGGAACCTCTAGCTAGCCGACTCACTATAGGGATAATCGCCCTGAGCAAAGACC”, which binding signal is on record?
A: 1.68 ± 0.0988 log2FC

Q: Which binding signal does the source give for “CTCGAGGATATCAAGATCTGGCCTCGGCAGGGTAAAAGGAACCTCTAGCTAGCCGACTCACTATAGGGATAATCGCCCTGAGCAAAGACC” here?
A: -0.13 ± 0.081 log2FC

Q: For “CTCGAGGATATCAAGATCTGGCCTCGGCCTTTTAACGGGAACCTCTAGCTAGCCGACTCACTATAGGGATAATCGCCCTGAGCAAAGACC”, which binding signal is on record?
A: 1.98 ± 0.0882 log2FC

Q: How did the binding signal turn out when “CTCGAGGATATCAAGATCTGGCCTCGGCTTTTTATTAGGAACCTCTAGCTAGCCGACTCACTATAGGGATAATCGCCCTGAGCAAAGACC” was run?
A: 3.3 ± 0.0796 log2FC

Q: “CTCGAGGATATCAAGATCTGGCCTCGGCTCTCTAAAAGGAACCTCTAGCTAGCCGACTCACTATAGGGATAATCGCCCTGAGCAAAGACC” was tested. Which binding signal did it give?
A: 0.412 ± 0.105 log2FC

Q: With “CTCGAGGATATCAAGATCTGGCCTCGGCCTTTTATAGGGAACCTCTAGCTAGCCGACTCACTATAGGGATAATCGCCCTGAGCAAAGACC” as the sequence, how does the binding signal read?
A: 3.21 ± 0.0791 log2FC

Q: “CTCGAGGATATCAAGATCTGGCCTCGGCCGCGTGCGCGGAACCTCTAGCTAGCCGACTCACTATAGGGATAATCGCCCTGAGCAAAGACC” was tested. Which binding signal did it give?
A: -0.99 ± 0.127 log2FC

Q: For “CTCGAGGATATCAAGATCTGGCCTCGGCGTTTTATGAGGAACCTCTAGCTAGCCGACTCACTATAGGGATAATCGCCCTGAGCAAAGACC”, which binding signal is on record?
A: 3.28 ± 0.127 log2FC

Q: Which binding signal does the source give for “CTCGAGGATATCAAGATCTGGCCTCGGCGGTCTAAAAGGAACCTCTAGCTAGCCGACTCACTATAGGGATAATCGCCCTGAGCAAAGACC” here?
A: -0.664 ± 0.0879 log2FC

Q: “CTCGAGGATATCAAGATCTGGCCTCGGCGTTTTAGTAGGAACCTCTAGCTAGCCGACTCACTATAGGGATAATCGCCCTGAGCAAAGACC” was tested. Which binding signal did it give?
A: 1.61 ± 0.098 log2FC

Q: With “CTCGAGGATATCAAGATCTGGCCTCGGCGTTTTACAAGGAACCTCTAGCTAGCCGACTCACTATAGGGATAATCGCCCTGAGCAAAGACC” as the sequence, how does the binding signal read?
A: 3.54 ± 0.0799 log2FC
